Reference: PubChem BioAssay (NCATS)
A number with no mark means an inactive call. Inconclusive results are not listed. Calls of active or inactive are those of the source. Unless noted, the call rests on the fitted dose curve; in most records, active means well fitted curve in the direction sought with a large enough effect; inconclusive means small, poorly fitted or top-dose-only effect, or another doubt; inactive means no such curve, though single readings can be large; an effect the other way counts as inactive or inconclusive.

Tests used:
[1] = target: Lysosomal acid glucosylceramidase (Homo sapiens) (UniProt P04062); experiment: Glucocerebrosidase-p2 (AID 348; in the data active means potency below about 10 µM; further: potency means the concentration at half of the fitted maximal effect); settings: purified GBA, blue fluorogenic substrate, 40 min
Procedure, shortened: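 Compounds titrated from 0.6 nM upwards against 0.2 nM enzyme in pH 5.9 citric acid/KH2PO4, taurocholate, tween-20; blue fluorogenic substrate 80 uM, 40 min room temperature, stopped and read Ex 365/Em 440 for AC50.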

[2] = AP1 Signaling Pathway (AID 357; active means well fitted curve in either direction with a large enough effect, not every such curve was filed as active;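 further: ME-180 reporter cells stimulated with EGF at its EC50 level; on the % scale 0 is the no-effect control and ±100 the full control effect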); settings: ME-180 AP-1-bla reporter, EGF-induced, beta-lactamase ratio, 5 h; at 7.69 µM (top of the series) unless noted
Procedure, shortened: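 Beta-lactamase reporter under AP-1 response element, ME-180 background. Stimulus: EC50 EGF. Compound exposure 5 h, 37 °C. Detection: CCF4, 2.5 h RT, 460/530 nm. Values: AC50 from titration.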

[3] = Stat Signaling Pathway (AID 446; active means well fitted curve in either direction with a large enough effect, not every such curve was filed as active;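 further: ME-180 cervical cancer cells given 40 pM IL-6 alongside compound; SIE-controlled beta-lactamase reporter measured as 460/530 nm FRET emission ratio; on the % scale 0 is the no-effect control and ±100 the full control effect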); settings: ME-180 SIE beta-lactamase reporter, IL-6 stimulated, 5 h; at 7.69 µM (top of the series) unless noted
Procedure, shortened: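 ME-180 SIE-bla cells; overnight plating; cpd + IL-6 40 pM, 5 h, 37 C; LiveBLAzer 2.5 h RT; 460/530 nm emission ratio. Normalized to 300 pM IL-6 and 125 nM JAK inhibitor controls.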

[4] = target: Glucocorticoid receptor (Homo sapiens) (UniProt P04150); experiment: GR-GFP Redistribution (AID 450;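 active means compounds whose dose series gives a full or clear partial fitted curve of increased nuclear translocation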; further: potency means the concentration at half of the fitted maximal effect); settings: U2OS GR-GFP nuclear translocation, laser cytometry, 2 h
[5] = target: Glucocorticoid receptor (Homo sapiens) (UniProt P04150); experiment: GR-EFC Redistribution (AID 451; calls by dose curve; further: potency means the concentration at half of the fitted maximal effect); settings: CHO-K1 GR-EFC translocation, beta-gal luminescence, 2 h
Procedure, shortened: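 CHO-K1 cells stably expressing nuclear-localized β-gal enzyme acceptor and GR fused C-terminally to the enzyme donor fragment; ligand-driven nuclear translocation restores β-gal by complementation. Compounds titrated up to 46 uM final, 2 h at 37 °C; luminescence read.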

[6] = target: Mitogen-activated protein kinase 10 (Mus musculus) (UniProt Q61831); experiment: JNK3 AlphaScreen Assay (AID 530; active means well fitted curve in either direction with a large enough effect, not every such curve was filed as active;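 further: kinase came from lysate of stimulated human HepG2 cells; signal reports phosphorylation of biotinylated GST-cJun 1-79 at Ser73 with 10 µM ATP; on the % scale 0 is the no-effect control and ±100 the full control effect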); settings: JNK3 lysate, c-Jun phosphorylation; series mostly up to 57.1 µM
Procedure, shortened: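 JNK3 came from HepG2 lysates pre-activated with IL-1beta and TNF-alpha and phosphorylated biotinylated GST-cJun (1-79) at 10 uM ATP, pH 7.6, room temperature. Compounds were titrated. AlphaScreen signal used anti-phospho-cJun (Ser73) antibody.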

[7] = target: Dual specificity protein kinase CLK4 (Homo sapiens) (UniProt Q9HAZ1); experiment: qHTS Assay for Inhibitors of CDC-like Kinase 4 (Kinase-Glo Assay) (AID 1770); settings: recombinant Clk4, Kinase-Glo ATP depletion luminescence; series mostly up to 66.7 µM; further: on the % scale 0 is the no-effect control and ±100 the full control effect; nearly all actives have a fitted effect of over 65% in size
Procedure, shortened: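 25 nM Clk4 with 100 uM RS repeat peptide and 1 uM ATP (final) in Tris pH7.5, 10 mM MgCl2, 4.5 h at room temperature. Remaining ATP measured by Kinase-Glo luciferase luminescence.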

[8] = target: Dual specificity protein kinase CLK4 (Homo sapiens) (UniProt Q9HAZ1); experiment: qHTS Assay for Inhibitors of CDC-like Kinase 4 (ADP-FP Assay) (AID 1795); settings: Transcreener ADP fluorescence polarization; series mostly up to 50 µM;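 further: recombinant human CLK4 phosphorylating RS repeat peptide at 1 µM ATP; on the % scale 0 is the no-effect control and ±100 the full control effect; nearly all actives have a fitted effect of over 60% in size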
Procedure, shortened: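 Recombinant Clk4 (6.25 nM) phosphorylated 100 uM RS repeat peptide with 1 uM ATP in 25 mM Tris pH 7.5, 10 mM MgCl2, 0.5 mM EGTA, 2.5 mM DTT, 0.01% Triton X-100 for 1 h. ADP was detected by Transcreener ADP2 competitive fluorescence polarization after 30 min at room temperature.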

[9] = target: Ubiquitin carboxyl-terminal hydrolase 1 (Homo sapiens) (UniProt O94782); experiment: Inhibitors of USP1/UAF1: Pilot qHTS (AID 504865); settings: purified USP1/UAF1, Ub-rhodamine cleavage fluorescence; series mostly up to 54.9 µM; further: nearly all actives have a fitted effect of over 35% in size; further: potency means the concentration at half of the fitted maximal effect
Procedure, shortened: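 USP1/UAF1 complex at 1 nM preincubated 15 min at room temperature with compound, then Ub-Rho substrate added at 150 nM final. Fluorescence (480/540 nm) read kinetically in 50 mM HEPES pH 7.8, 0.5 mM EDTA, 1 mM TCEP, 0.1 mg/ml BSA, 0.01% Tween-20.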

[10] = Primary qHTS for small molecule stabilizers of the endoplasmic reticulum resident proteome: Secreted ER Calcium Modulated Protein (SERCaMP) assay (AID 1508630); settings: SH-SY5Y GLuc-SERCaMP (Gaussia luciferase released on ER calcium loss) secretion, thapsigargin, luminescence; series mostly up to 38.4 µM; further: on the % scale 0 is the no-effect control and ±100 the full control effect
Procedure, shortened: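 GLuc-SERCaMP-expressing SH-SY5Y cells, pretreated 16 h with compound, are challenged with thapsigargin to empty ER calcium stores; after 4 h, coelenterazine is added directly to the medium and luminescence is imaged.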

[11] = target: Cytochrome P450 1A2 (Homo sapiens) (UniProt P05177); experiment: p450-cyp1a2 (AID 410; calls by dose curve; further: potency means the concentration at half of the fitted maximal effect); settings: recombinant CYP1A2, luciferin-ME demethylation, luminescence; series mostly up to 57 µM
Procedure, shortened: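 Inhibition was calculated relative to 57 uM furafylline (full inhibition). The reaction used human CYP1A2 at 20nM with Luciferin-ME at its Km, 100uM, driven by an NADPH-regenerating system for 60 min at room temperature.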

[12] = NFAT Signaling Pathway (AID 444; active means well fitted curve in either direction with a large enough effect, not every such curve was filed as active); settings: Jurkat NFAT-bla M1, carbachol, beta-lactamase ratio, 5 h; at 7.69 µM (top of the series) unless noted
Procedure, shortened: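 Jurkat cells carrying an NFAT-driven β-lactamase reporter and co-transfected muscarinic M1 receptor were treated with compound plus carbachol (1 uM final, an EC50 level) for 5 h at 37 °C. CCF4 loading followed for 1 h at RT; 460/530 nm ratio gave %activity.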

[13] = target: 3',5'-cyclic-AMP phosphodiesterase 4B (Homo sapiens) (UniProt Q07343); experiment: qHTS Assay for Inhibitors of PDE-IV (AID 607; active means well fitted activation curve with a large enough effect in the main read-out, with a control signal flat, not every such curve was filed as active; further: % of control where 0% means no effect); settings: HEK293 ACTOne CNG channel cells, membrane potential fluorescence; series mostly up to 22.9 µM
Procedure, shortened: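 ACTOne HEK293 cells carry a modified cAMP-gated CNG channel and express endogenous PDE4; plated 1000 cells/well, compounds up to 22.9 uM final. Membrane-potential dye fluorescence (ex 535/em 590) was read; parental cells received 10 uM forskolin + 100 uM RO 20-1724.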

[14] = target: Cytochrome P450 3A4 (Homo sapiens) (UniProt P08684); experiment: qHTS Assay for Inhibitors and Substrates of Cytochrome P450 3A4 (AID 884); settings: recombinant CYP3A4, Luciferin-PPXE luminescence; series mostly up to 57.1 µM; further: potency means the concentration at half of the fitted maximal effect; nearly all actives have a fitted effect of over 50% in size
Procedure, shortened: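 20 nM human CYP3A4 with 25 uM Luciferin-PPXE (at KM) in 200 mM KPO4, preincubated 10 min with compound; NADPH regeneration started a 60 min RT reaction. Luciferin detected by luminescence, normalized to 57 uM ketoconazole as full inhibition.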

[15] = target: Cytochrome P450 3A4 (Homo sapiens) (UniProt P08684); experiment: qHTS Assay for Activators of Cytochrome P450 3A4 (AID 885); settings: recombinant CYP3A4, Luciferin-PPXE luminescence, 60 min; series mostly up to 57.1 µM; further: nearly all actives have a fitted effect of over 65% in size
Procedure, shortened: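 20nM CYP3A4 + 25uM Luciferin-PPXE (=KM), 200mM KPO4; cpd 10 min RT; NADPH regen, 60 min RT; stop w/ detection buffer, 20 min; luminescence. Normalized to 57 uM ketoconazole.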

[16] = target: Dual specificity protein kinase CLK4 (Homo sapiens) (UniProt Q9HAZ1); experiment: qHTS Assay for Inhibitors of CDC-like Kinase 4 (ADP-Glo Assay) (AID 1771); settings: recombinant CLK4, ADP-Glo luminescence; series mostly up to 80 µM; further: on the % scale 0 is the no-effect control and ±100 the full control effect; nearly all actives have a fitted effect of over 70% in size
Procedure, shortened: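 Kinase reaction: Clk4 at 25 nM, RS repeat peptide substrate at 100 uM, ATP at 1 uM, 1 hr, room temperature. Product ADP detected as luciferase signal via ADP-Glo.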

Chain of Dual specificity protein kinase CLK4 (Homo sapiens) (Q9HAZ1 whole entry, looked up): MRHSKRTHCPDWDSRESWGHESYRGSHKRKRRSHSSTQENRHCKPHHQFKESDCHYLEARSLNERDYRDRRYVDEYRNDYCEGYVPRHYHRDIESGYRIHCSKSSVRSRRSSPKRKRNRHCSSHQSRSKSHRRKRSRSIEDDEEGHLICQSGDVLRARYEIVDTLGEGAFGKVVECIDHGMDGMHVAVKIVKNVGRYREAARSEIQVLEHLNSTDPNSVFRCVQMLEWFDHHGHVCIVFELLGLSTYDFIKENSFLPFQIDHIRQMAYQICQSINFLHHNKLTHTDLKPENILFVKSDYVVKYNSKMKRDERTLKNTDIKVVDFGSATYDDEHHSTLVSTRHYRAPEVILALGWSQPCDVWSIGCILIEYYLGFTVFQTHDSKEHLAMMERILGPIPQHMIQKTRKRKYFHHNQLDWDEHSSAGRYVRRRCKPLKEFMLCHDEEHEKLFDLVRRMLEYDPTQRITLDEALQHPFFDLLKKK
Chain of Cytochrome P450 3A4 (Homo sapiens) (P08684 whole entry, looked up): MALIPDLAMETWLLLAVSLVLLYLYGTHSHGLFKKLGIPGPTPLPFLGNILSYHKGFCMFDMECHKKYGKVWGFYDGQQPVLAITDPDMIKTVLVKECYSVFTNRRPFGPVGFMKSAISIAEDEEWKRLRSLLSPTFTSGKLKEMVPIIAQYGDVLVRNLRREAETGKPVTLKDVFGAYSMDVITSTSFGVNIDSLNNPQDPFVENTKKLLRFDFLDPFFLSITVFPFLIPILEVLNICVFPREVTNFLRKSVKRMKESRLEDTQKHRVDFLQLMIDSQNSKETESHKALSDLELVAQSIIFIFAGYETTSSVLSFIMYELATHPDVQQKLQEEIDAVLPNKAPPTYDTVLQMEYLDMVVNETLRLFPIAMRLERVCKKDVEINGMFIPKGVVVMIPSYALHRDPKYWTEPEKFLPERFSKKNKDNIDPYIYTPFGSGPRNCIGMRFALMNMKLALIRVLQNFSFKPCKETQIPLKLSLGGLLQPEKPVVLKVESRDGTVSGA
Chain of Ubiquitin carboxyl-terminal hydrolase 1 (Homo sapiens) (O94782 whole entry, looked up): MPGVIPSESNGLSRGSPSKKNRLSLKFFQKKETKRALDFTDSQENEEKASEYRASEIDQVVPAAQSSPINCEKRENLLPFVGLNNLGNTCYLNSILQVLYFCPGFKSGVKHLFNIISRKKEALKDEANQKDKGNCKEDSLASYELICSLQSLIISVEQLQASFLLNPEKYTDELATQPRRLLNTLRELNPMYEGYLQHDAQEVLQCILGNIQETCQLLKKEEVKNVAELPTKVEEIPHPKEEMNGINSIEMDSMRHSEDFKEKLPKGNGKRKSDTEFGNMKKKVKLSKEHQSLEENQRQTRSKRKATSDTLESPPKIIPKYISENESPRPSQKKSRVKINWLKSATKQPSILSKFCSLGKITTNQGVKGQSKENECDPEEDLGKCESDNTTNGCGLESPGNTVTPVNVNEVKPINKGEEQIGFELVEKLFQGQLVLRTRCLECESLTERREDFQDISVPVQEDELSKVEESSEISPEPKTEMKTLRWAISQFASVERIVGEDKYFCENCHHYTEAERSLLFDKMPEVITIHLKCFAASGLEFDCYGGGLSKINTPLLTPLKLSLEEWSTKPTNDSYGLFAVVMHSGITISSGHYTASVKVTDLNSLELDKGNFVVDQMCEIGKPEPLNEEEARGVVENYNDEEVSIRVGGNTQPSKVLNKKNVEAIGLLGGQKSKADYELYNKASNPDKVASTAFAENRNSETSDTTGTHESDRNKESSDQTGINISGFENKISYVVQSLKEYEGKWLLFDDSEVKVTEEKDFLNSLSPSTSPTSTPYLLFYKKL
Chain of Lysosomal acid glucosylceramidase (Homo sapiens) (P04062 whole entry, looked up): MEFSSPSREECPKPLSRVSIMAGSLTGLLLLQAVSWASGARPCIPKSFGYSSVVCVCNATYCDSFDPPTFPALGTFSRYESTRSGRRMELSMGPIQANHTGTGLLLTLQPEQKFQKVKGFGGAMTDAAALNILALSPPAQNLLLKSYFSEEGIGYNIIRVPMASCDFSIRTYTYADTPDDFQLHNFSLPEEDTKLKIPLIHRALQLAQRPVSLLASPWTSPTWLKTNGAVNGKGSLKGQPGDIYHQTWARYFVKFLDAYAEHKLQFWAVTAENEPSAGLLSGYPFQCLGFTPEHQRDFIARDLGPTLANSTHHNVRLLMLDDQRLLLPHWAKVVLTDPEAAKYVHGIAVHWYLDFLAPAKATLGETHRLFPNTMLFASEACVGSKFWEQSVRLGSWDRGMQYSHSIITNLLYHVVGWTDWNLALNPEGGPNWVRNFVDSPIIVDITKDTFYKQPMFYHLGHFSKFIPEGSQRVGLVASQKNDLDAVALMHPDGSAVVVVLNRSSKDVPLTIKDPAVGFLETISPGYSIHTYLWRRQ
Chain of Glucocorticoid receptor (Homo sapiens) (P04150 whole entry, looked up, the tested form may be a part): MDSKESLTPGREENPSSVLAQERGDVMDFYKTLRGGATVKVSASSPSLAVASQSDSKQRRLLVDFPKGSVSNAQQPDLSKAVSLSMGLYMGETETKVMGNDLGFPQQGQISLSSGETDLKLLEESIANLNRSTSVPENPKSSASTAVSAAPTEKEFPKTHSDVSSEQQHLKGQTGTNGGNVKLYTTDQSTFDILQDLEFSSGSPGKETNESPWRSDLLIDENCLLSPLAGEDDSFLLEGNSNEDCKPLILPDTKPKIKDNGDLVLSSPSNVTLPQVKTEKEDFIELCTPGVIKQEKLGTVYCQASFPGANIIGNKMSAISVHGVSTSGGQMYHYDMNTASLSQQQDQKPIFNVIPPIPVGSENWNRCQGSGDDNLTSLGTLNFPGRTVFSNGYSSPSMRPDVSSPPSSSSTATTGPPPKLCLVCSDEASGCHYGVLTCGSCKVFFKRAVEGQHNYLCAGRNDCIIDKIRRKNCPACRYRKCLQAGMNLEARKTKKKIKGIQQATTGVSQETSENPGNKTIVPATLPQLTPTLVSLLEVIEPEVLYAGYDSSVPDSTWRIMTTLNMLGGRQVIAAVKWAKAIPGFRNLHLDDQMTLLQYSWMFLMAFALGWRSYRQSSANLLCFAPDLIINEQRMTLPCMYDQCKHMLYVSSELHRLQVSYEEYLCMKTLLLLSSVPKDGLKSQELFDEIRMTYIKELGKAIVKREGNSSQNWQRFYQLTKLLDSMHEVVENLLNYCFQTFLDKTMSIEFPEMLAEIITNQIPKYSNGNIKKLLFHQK
Chain of Cytochrome P450 1A2 (Homo sapiens) (P05177 whole entry, looked up): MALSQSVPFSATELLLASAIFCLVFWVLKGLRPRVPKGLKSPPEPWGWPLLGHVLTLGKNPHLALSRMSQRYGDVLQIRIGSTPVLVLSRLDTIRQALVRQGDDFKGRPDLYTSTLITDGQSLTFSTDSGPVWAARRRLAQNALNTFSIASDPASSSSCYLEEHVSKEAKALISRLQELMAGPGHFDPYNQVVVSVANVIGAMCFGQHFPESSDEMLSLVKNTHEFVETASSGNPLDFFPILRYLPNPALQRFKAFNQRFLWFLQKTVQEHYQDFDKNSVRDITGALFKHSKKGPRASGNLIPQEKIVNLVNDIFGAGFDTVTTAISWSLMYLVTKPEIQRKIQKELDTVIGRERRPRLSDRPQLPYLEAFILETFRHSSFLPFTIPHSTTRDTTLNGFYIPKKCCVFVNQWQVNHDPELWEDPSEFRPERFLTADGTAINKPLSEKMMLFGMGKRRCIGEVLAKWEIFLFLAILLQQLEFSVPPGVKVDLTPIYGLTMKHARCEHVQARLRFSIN
Chain of 3',5'-cyclic-AMP phosphodiesterase 4B (Homo sapiens) (Q07343 whole entry, looked up): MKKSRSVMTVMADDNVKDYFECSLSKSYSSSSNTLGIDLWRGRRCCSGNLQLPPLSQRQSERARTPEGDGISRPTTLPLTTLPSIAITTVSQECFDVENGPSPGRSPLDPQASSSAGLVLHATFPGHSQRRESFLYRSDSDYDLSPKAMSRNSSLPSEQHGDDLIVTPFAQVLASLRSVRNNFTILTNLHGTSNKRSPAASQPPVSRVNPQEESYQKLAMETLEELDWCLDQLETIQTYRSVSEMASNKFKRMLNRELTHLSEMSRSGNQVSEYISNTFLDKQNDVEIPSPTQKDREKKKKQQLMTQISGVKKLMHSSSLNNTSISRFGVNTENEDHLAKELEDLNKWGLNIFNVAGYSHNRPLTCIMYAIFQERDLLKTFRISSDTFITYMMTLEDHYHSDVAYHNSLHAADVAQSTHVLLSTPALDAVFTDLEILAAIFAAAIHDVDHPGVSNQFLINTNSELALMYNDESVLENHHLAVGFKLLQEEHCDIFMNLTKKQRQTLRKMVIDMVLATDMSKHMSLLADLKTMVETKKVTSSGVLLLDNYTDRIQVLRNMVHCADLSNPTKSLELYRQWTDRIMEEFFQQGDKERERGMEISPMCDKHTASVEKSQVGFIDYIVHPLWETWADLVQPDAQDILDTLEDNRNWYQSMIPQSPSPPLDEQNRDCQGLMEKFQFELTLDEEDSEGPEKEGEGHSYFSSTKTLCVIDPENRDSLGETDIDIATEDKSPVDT

Cc1noc(C)c1-c1nc(NCc2ccccc2)c2ccccc2n1
Potency [1]: > 11.4 µM | activity change, negative = inhibition [2]: -3.06% | activity, negative = inhibition [3]: -4.57% | Potency [4]: > 46 µM | Potency [5]: > 46 µM | Potency [6]: inactive | Potency [7]: inactive | Potency [8]: inactive | Potency [9]: 6.31 µM (active) | outcome [10]: inactive

Cc1nc2cnc(Oc3cccc(Cl)c3)nc2n(C2CC2)c1=O
Potency [1]: > 11.4 µM | Potency [11]: 6.31 µM (active) | activity change, negative = inhibition [12]: -5.3% | activity, negative = inhibition [3]: -13.7% | Potency [4]: > 9.22 µM | Potency [5]: > 46 µM | Potency [6]: inactive | Potency [13]: inactive | Potency [7]: inactive | Potency [8]: inactive | Potency [9]: inactive | outcome [10]: inactive

COc1cccc(Nc2ncc3nc(-c4cccs4)c(=O)n(CCC#N)c3n2)c1
Potency [1]: > 11.4 µM | Potency [11]: 2.51 µM (active) | Potency [4]: > 9.22 µM | Potency [5]: > 46 µM | Potency [6]: inactive | Potency [13]: inactive | Potency [14]: 6.31 µM (active) | Potency [15]: inactive | Potency [7]: inactive | Potency [8]: inactive | Potency [9]: inactive | outcome [10]: inactive

Cc1cnc(CNc2nc(-c3cccc(NS(C)(=O)=O)c3)nc3ccccc23)cn1
Potency [1]: > 11.4 µM | activity change, negative = inhibition [2]: -28.3% | activity change, negative = inhibition [12]: 19.4% | activity, negative = inhibition [3]: -4.54% | Potency [4]: > 46 µM | Potency [5]: > 46 µM | Potency [6]: inactive | Potency [13]: inactive | Potency [7]: inactive | Potency [8]: inactive | Potency [9]: inactive | outcome [10]: inactive

CCNc1ncc2nc(C)c(=O)n(C[C@H]3CCCO3)c2n1
Potency [1]: > 11.4 µM | activity change, negative = inhibition [2]: 3.27% | Potency [11]: 3.98 µM (active) | activity change, negative = inhibition [12]: -7.96% | activity, negative = inhibition [3]: -8.96% | Potency [4]: > 9.22 µM | Potency [5]: > 46 µM | Potency [6]: inactive | Potency [13]: inactive | Potency [7]: inactive | Potency [9]: inactive | outcome [10]: inactive

O=c1c(-c2ccc(Cl)cc2)nc2cnc(Nc3ccccc3)nc2n1C1CC1
Potency [1]: > 11.4 µM | activity change, negative = inhibition [2]: -1.39% | activity change, negative = inhibition [12]: -9.46% | activity, negative = inhibition [3]: -0.41% | Potency [4]: > 9.22 µM | Potency [5]: > 46 µM | Potency [6]: inactive | Potency [13]: inactive | Potency [16]: inactive | Potency [8]: inactive | Potency [9]: inactive | outcome [10]: inactive

Cc1cnc(CNc2nc(-c3ccccc3C)nc3ccccc23)cn1
Potency [1]: > 11.4 µM | activity change, negative = inhibition [2]: -8.73% | Potency [11]: 3.16 µM (active) | activity change, negative = inhibition [12]: -6.95% | activity, negative = inhibition [3]: -5.75% | Potency [4]: > 46 µM | Potency [5]: > 46 µM | Potency [6]: inactive | Potency [13]: inactive | Potency [15]: inactive | Potency [16]: inactive | Potency [8]: inactive | Potency [9]: inactive | outcome [10]: inactive
